Most compounds without a hit are left out; they make up all but 4.9% or so of the library.
MPTP block: permeability transition pore inhibition. isolated mouse mitochondria, Ca2+ swelling absorbance, 30 min. inhibition, % at 10 µM. 1.4% of 360,000 active. AID 602449;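 active means inhibition of 50% or more, scaled per plate between neutral and stimulator controls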
Platelet DG rel: modulates dense granule release in human platelets; 0.22% of 300,000 active; human platelet-rich plasma, SFLLRN dense granule ATP release, luminescence; inhibition, %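 (compounds screened at 7.5 µM in platelet-rich plasma)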;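 active means mean replicate score, as percent of positive control, at or above 50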
dFosB act: mouse delta FosB homodimer activation. AID 493131. P13346. 0.99% of 340,000 active. activation, % at 25 µM. purified delta FosB, TAMRA-CDK5 oligo fluorescence polarization; percent of positive-control signal above neutral wells;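 active means mean activation above about 17%, with every replicate also reaching it, limit read from the data, passing the limit was not always enough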
Target sequence (P13346 whole entry, looked up): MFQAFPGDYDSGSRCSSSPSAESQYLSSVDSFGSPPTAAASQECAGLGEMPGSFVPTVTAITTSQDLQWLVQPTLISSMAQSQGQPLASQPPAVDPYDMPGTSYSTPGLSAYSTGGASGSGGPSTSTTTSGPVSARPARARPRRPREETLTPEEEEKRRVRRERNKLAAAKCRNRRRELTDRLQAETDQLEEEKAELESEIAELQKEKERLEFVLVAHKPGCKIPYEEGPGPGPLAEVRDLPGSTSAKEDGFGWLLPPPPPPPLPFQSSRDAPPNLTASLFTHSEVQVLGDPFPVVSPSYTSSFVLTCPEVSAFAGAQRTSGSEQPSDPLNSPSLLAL
HSP90 inh: blocks HSP90-mediated luciferase refolding in reticulocyte lysate; Rabbit reticulocyte lysate, luciferase refolding luminescence, 3 h; inhibition, % at 5.6 µM; 0.91% of 290,000 active;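 active means inhibition above the screen-wide mean plus 3 SD, computed separately per campaign, cut at about 16% in these data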;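 further: inhibitors lower the luminescence because luciferase stays unfolded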
HSF1 inhib: HSF1 inhibition | NIH3T3-HGL HSE-luciferase, MG132-induced, luminescence 8 h; active compounds read low | activity change, negative = inhibition, % at 7.5 µM (by protocol) | 0.77% of 300,000 active;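 active means more than half of replicate wells show activity change below -50%, luminescence cut by over half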;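 further: luciferase reports HSF-1 transcriptional activity via heat shock element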
HSF1 activator: increases HSF-1 driven luciferase reporter signal. NIH3T3-HGL HSF-1 luciferase reporter, MG132, 8 h; 100% = twice DMSO control signal. activation, % at 9 µM. 1.7% of 300,000 active. AID 504408;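 active means mean replicate activation of at least 50% with a set share of replicates each reaching 50%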
Large screens that a line does not name were inactive.

Cc1ccc2nc(C(C)(C)C)c(Cc3cccc(F)c3)n2c1	none (no result: Platelet DG rel, dFosB act, HSP90 inh, HSF1 inhib, HSF1 activator)
Cc1onc(-c2ccccc2)c1C(=O)NNC(=O)c1ccccc1	none (no result: Platelet DG rel, HSP90 inh, HSF1 inhib, HSF1 activator)
O=C(Nc1ccc2[nH]ncc2c1)c1ccccc1Cl	HSF1 inhib -67
NC(CCCCc1ccccc1)c1cccc2ccccc12 (stereo not given)	Platelet DG rel 49.9 (no result: MPTP block, dFosB act, HSP90 inh)
Nc1nc(NCc2ccco2)nc(NC2CCCCC2)c1[N+](=O)[O-]	HSF1 inhib -72 (no result: dFosB act)
COC(=O)Cc1ccc(NC(=O)c2ccc(C)c(C)c2)cc1	HSF1 activator 71
CC(C)(C)c1ccc(/C=N/N2C(=O)CSC2=S)cc1	HSF1 inhib -77
CCOC(=O)C1=NN(C(=O)c2ccc(OC)cc2)C(O)(c2ccc(Cl)cc2)C1 (stereo not given)	HSF1 activator 80
CCc1ccc(NC(=O)c2sccc2-n2cccc2)cc1	HSF1 activator 53
Cc1cc(N/N=C/c2cccc(F)c2)nc(NCc2ccccc2)n1	dFosB act 33
Cc1cccc(NC(=O)/C=C/c2ccc(Cl)cc2)n1	HSF1 activator 67.3
Cc1ccc(O)c(NC(=O)CSc2n[nH]c(C)c2[N+](=O)[O-])c1	HSF1 activator 73
COc1ccc(C(=O)NC(=S)NCCO)cc1Br	HSF1 inhib -67.8
CCOC(=O)[C@]12CCC=C1N(CCC1=CCCCC1)C(=O)[C@H](CC(=O)N1CCCCC1)C2	none (no result: Platelet DG rel, dFosB act, HSP90 inh, HSF1 inhib, HSF1 activator)
Cc1ccccc1NC(=O)c1ccccc1NC(=O)c1ccccc1F	none
Cc1ccc(NC(=O)CSc2nnc3c(n2)[nH]c2ccccc23)cc1	none
COc1ccc(CCC(=O)N2c3ccccc3N=C(c3ccc(C(F)(F)F)cc3)C2C(=O)NC2CCCC2)cc1 (stereo not given)	none (no result: Platelet DG rel, dFosB act, HSP90 inh, HSF1 inhib, HSF1 activator)
Cc1cccc(C)c1NC(=O)CNC(=O)c1ccccc1	none
S=c1[nH]nc(-c2cccc(Cl)c2)n1/N=C/c1ccc(-c2ccccc2Br)o1	dFosB act 41.9
Cc1ccc(NC(=O)CSc2nsc(SCC(=O)Nc3ccc(C)cc3C)c2C#N)c(C)c1	none
O=C(C=C=Nc1ccccc1)C(=O)N=C=Cc1ccccc1	Platelet DG rel 53, HSF1 activator 224
COc1ccc(-n2nnc3c(SCC(=O)N4CCCc5ccccc54)ncnc32)cc1	HSF1 activator 57 (no result: HSP90 inh)
Cc1cccc(C(C)C)c1NC(=O)c1ccc(COc2ccc3c(C)cc(=O)oc3c2)cc1	HSF1 activator 66
COc1ccc2nc(Cl)c(C=O)c(N3CCOCC3)c2c1	none (no result: Platelet DG rel, dFosB act, HSP90 inh, HSF1 inhib, HSF1 activator)
COc1ccc(C(=O)N2CCC(C)(C(=O)NS(=O)(=O)C3CC3)C2)cc1F (stereo not given)	none (no result: Platelet DG rel, dFosB act, HSP90 inh, HSF1 inhib, HSF1 activator)
O=C(Nc1cc(Cl)ccc1-n1cncn1)c1cncc(Br)c1	none (no result: HSP90 inh)
COc1cc(NC(=O)CSc2nnnn2-c2ccccc2)cc(OC)c1OC	HSF1 inhib -64
CC(=O)Cc1nsc(NC(=O)c2ccc(-c3cccc(C(F)(F)F)c3)o2)n1	none
O=C(O)CC1=C(Nc2ccccc2)C(=O)N(c2ccccc2)C1c1ccc(Br)cc1 (stereo not given)	HSF1 activator 57
Brc1cccc(C=Nc2cccc3ncccc23)c1	none (no result: HSP90 inh)
Cc1nc([N+](=O)[O-])c(Sc2nc3ccccc3n2C)n1Cc1ccccc1	HSF1 activator 79.4
CCOCCCNC(=S)NCCCNc1nc2c(C)cc(C)cc2cc1C#N	none (no result: Platelet DG rel, HSF1 inhib, HSF1 activator)
O=C(NCc1ccc2c(c1)OCO2)Nc1ccc(Cl)cc1	none
COc1ccc(/C=N/Nc2nccnc2Cl)cc1	Platelet DG rel 81.6
COc1ccc(/C=C/C(=O)c2ccc(C)c([N+](=O)[O-])c2)cc1O	HSF1 activator 67
CC(C)(CNC(=O)/C=C/c1ccc(F)cc1)CNC(=O)/C=C/c1ccc(F)cc1	HSF1 activator 76
Cc1cccc(NC(=O)CSc2nnc(-c3ccc(S(=O)(=O)N4CCCC4)cc3)o2)c1	none
COc1ccc(C(=O)COC(=O)Cn2c(C)csc2=O)c(OC)c1	none (no result: HSP90 inh)
O=C1CCC(c2ccc(-n3ccnc3)cc2)=NN1	Platelet DG rel 82.1 (no result: HSP90 inh)
COc1cc(C2C(C#N)=C(N)OC3=C2C(=O)CCC3)c([N+](=O)[O-])cc1OC (stereo not given)	HSF1 inhib -76.6

Compound activity as filed in PubChem.
